“And” between values parts separate entries of the source, which are not always exact repeats. Equal entries are not always repeated. Inconclusive results are not listed. The source made the active and inactive calls. Calls follow the shape of the dose curve; as a rule, active = well fitted cell-killing curve with a large enough effect in the repeat runs; inconclusive = weak or mixed curves, or effect the other way; inactive = flat fitted curve, though single readings scatter.

From PubChem BioAssay (Tox21) come the findings set out here.
% is scaled to controls: 0 for no effect and ±100 for the full control effect; potency is read from the fitted curve at half-maximal effect.

A short description of this experiment: cAMP Responsive Elements (CRE) small molecule antagonists, cell-based qHTS assay: qHTS cell viability counter screen (AID 2060913). Also: nearly all actives have a fitted effect of over 40% in size. The settings on record: CRE-bla HEK293T viability, CellTiter-Glo luminescence, 5 h; series mostly up to 92.4 µM; viability change, negative = cytotoxic: at the top concentration. The text has this:
U.S. Tox21 Program National Center for Advancing Translational Sciences [NCATS] Division of Preclinical Innovation [DPI] U.S. Environmental Protection Agency [EPA] National Institutes of Environmental Health Sciences [NIEHS] National Toxicology Program [NTP] U.S. Food and Drug Administration [FDA] Tox21 Assay Overview: CREB (cyclic-AMP Responsive Element Binding Protein) is a cellular transcription factor. It binds to certain DNA sequences called cAMP Responsive Elements (CRE) and regulates the transcription of the genes. […] This cell line can be used to find agonists/antagonists of the cyclic AMP signaling pathway. The activation of the report gene under culture conditions can be detected by fluorescence intensity. This cell line has been used to screen the Tox21 10K compound library to identify agonists that induce oxidative stress. The cytotoxicity of the Tox21 compound library against the CRE-bla cell line was tested in parallel by measuring the cell viability using CellTiter-Glo assay (Promega, Madison, WI) in the same wells.
Tox21 Assay Protocol Summary: CRE-bla Hek 293T cells were suspended in assay medium (DMEM containing 10% dialyzed FBS, 0.1 mM NEAA, 1 mM sodium pyruvate and 25 mM HEPES) and dispensed at 2,000 cells/4 uL /well into 1536-well black wall/clear bottom plates using a Multidrop Combi (ThermoFisher Scientific, Waltham, MA) dispenser. After the assay plates were incubated at 37 C/5% CO2 for 18 hrs, 23 nL of compounds dissolved in DMSO, positive controls or DMSO only was transferred to the assay plate by a pintool workstation (Kalypsys, San Diego, CA), followed by addition of 1 uL of 1.25uM NKH477 (0.25 uM as final concentration) in assay medium using a Flying Reagent Dispenser (Aurora Discovery, San Diego, CA). The plates were incubated at 37 C and 5% CO2 for 3 hrs. Then 1 uL of LiveBLAzer B/G FRET substrate (Invitrogen, Carlsbad, CA) was added to each well using Bioraptr Flying Reagent Dispenser (FRD, Aurora Discovery, San Diego, CA). The plates were incubated at room temperature for 2 h, then fluorescence intensities were measured using an Envision plate reader (PerkinElmer, Shelton, CT) at Excitation 405nm, Emission 460nm and 530nm. The % activity was determined from the ratio of 460nm/530nm. For cell viability readout that measures cytotoxicity, 4 uL /well of CellTiter-Glo reagent was added into the assay plates using Bioraptr FRD. After 30 min incubation at room temperature, the luminescence intensity in the assay plates was measured using a ViewLux (PerkinElmer, Shelton, CT) plate reader.
For orientation: Quantitative high-throughput screening tests each substance at several concentrations.
As for `C=CCOc1c(Br)cc(Br)cc1Br`, the “viability change, negative = cytotoxic” value is -6.59% (inactive). With `CCCCS`, the “viability change, negative = cytotoxic” value is 1.87% (inactive). On the same count and under the same terms, with `CN1CCCC(CC2c3ccccc3Sc3ccccc32)C1` (stereo not given) the figure was -12.5% [at 42.5 µM] (inactive). As for `N=C(N)N1CCc2ccccc2C1`, the viability change, negative = cytotoxic is -0.283% [at 8.39 µM] (inactive). Same read-out and setting: with `C=CCCC=C` the figure was 0.157% (inactive).

As to `ClC/C=C/CCl`, the Potency entry is “inactive”. For `CC[C@H](NC(C)C)[C@H](O)c1ccc(O)c2[nH]c(=O)ccc12`, the “viability change, negative = cytotoxic” value was -1.27% [at 42.5 µM] (inactive).

Take `O=S(=O)(O)c1cccc2c(S(=O)(=O)O)cccc12`: the “viability change, negative = cytotoxic” value is -3.13% (inactive).

For `N[C@H](Cc1c[nH]c2ccccc12)C(=O)O`, the Potency result is “inactive”.

`CC(=O)c1ccccc1[N+](=O)[O-]`: the “viability change, negative = cytotoxic” value is -2.05% (inactive). Same read-out and setting: with `CCCCCCCCCCC` the figure was 0.0113% (inactive); with `CCCCCCCCCC#N`, -7.82% (inactive). Consider `O=C1CCCCC1C1CCCCC1` (stereo not given), for which the “viability change, negative = cytotoxic” value was 16.3% (inactive). Same read-out and setting: under `C=C(C)C(=O)NCCCN(C)C` stands -1.47% (inactive). On to `CC(C)c1cccc(C(C)C)c1N1C(=O)c2ccc(O)cc2C1=O`, for which the Potency is 61.1 µM (active).

Turning to `Clc1ccc(Sc2cc(Cl)c(Cl)cc2Cl)cc1`, the Potency result is “inactive”. Take `CC(C)C(=O)OCC(C)(C)C(O)C(C)C` (stereo not given): the “viability change, negative = cytotoxic” value is 4.92% (inactive). Still for that read-out and setting: with `CCc1c(Br)c(Br)c(Br)c(Br)c1Br` the figure was -13.6% (inactive); with `Cc1cc(C)c(N=Nc2c(O)c(S(=O)(=O)O)cc3cc(S(=O)(=O)O)ccc23)cc1C`, 13% [at 8.39 µM] (inactive). Regarding `O=S(=O)(O)c1ccc2cc(O)ccc2c1`, the Potency result was “inactive”. For the molecule `NC(=O)Cc1cccc2ccccc12`, the “viability change, negative = cytotoxic” value is 3.72% (inactive). On to `CC1CCC2CC1C2(C)C` (stereo not given), for which the Potency result was “inactive”. The same measure, in the same setting: with `NC[C@H](O)c1ccc(O)c(O)c1` the entry was “inactive”.

Regarding `Cc1ccc(C(=O)Nc2ccc(S(=O)(=O)O)c3cc(S(=O)(=O)O)cc(S(=O)(=O)O)c23)cc1NC(=O)c1cccc(NC(=O)Nc2cccc(C(=O)Nc3cc(C(=O)Nc4ccc(S(=O)(=O)O)c5cc(S(=O)(=O)O)cc(S(=O)(=O)O)c45)ccc3C)c2)c1`, the “viability change, negative = cytotoxic” value is 1.19% [at 42.5 µM] (inactive). Same read-out and setting: with `O=C(O)CCC(=O)Nc1ccc(S(=O)(=O)Nc2nccs2)cc1` the figure was -0.863% [at 42.5 µM] (inactive); with `CC1COc2ccccc2N1` (stereo not given), -0.457% (inactive); with `C=CC(O)CCCCC` (stereo not given), -2.34% (inactive).

On to `COC(=O)C(C)(C)C`, for which the “viability change, negative = cytotoxic” value was -13.5% (inactive). Same read-out and setting: with `CC(C)CC(=O)N[C@H](C(=O)N[C@H](C(=O)N[C@@H](CC(C)C)[C@@H](O)CC(=O)N[C@@H](C)C(=O)N[C@@H](CC(C)C)[C@@H](O)CC(=O)O)C(C)C)C(C)C` the figure was -5.3% [at 42.5 µM] (inactive); with `CC1(C)COCN1`, -0.583% (inactive). Take `Cc1cc2nc3ccc(=[N+](C)C)cc-3sc2cc1N`: the “viability change, negative = cytotoxic” value was -5.77% [at 42.5 µM] (inactive). Same read-out and setting: with `CCC[Si](OC)(OC)OC` the figure was 0.025% (inactive). For the molecule `CC1(C)CC(N)CC(C)(CN)C1` (stereo not given), the Potency result is “inactive”. As to `C=CC(=O)OCCOC(=O)C=C`, the “viability change, negative = cytotoxic” value is -0.267% (inactive). Same read-out and setting: with `CCN(C=O)CC` the figure was 1.98% (inactive). Regarding `CCCCCCCCCCCC[N+](C)(C)C`, the Potency was 54.3 µM (active) and 61.1 µM (active) and 68.6 µM (active).

Turning to `Cc1ccc(S(=O)(=O)N=C=O)cc1`, the Potency entry is “inactive”. Same read-out and setting: with `N#CCC(=O)O` the entry was “inactive”.

`c1cc[c]([Bi]([c]2ccccc2)[c]2ccccc2)cc1`: the “viability change, negative = cytotoxic” value is -12.1% (inactive). Still for that read-out and setting: with `Brc1ccccn1` the figure was 9.87% (inactive).
